From PubChem BioAssay
HTT aggregate – mutant huntingtin aggregation inhibition. PC12 HttQ103-GFP aggregates, Acumen cytometry, 40 h. Potency, µM (titrated, usually from 46.1 µM), inactives show at the highest dose activity change, negative = inhibition, actives largely listed as inhibitors. actives 1.1% (n = 220,000). AID 1688; further: potency means the concentration at half of the fitted maximal effect; on the % scale 0 is the no-effect control and ±100 the full control effect; nearly all actives have a fitted effect of over 60% in size
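Ecdysone-promoter PC12 model expressing HTT exon 1 Q103 fused to GFP, induced by tebufenozide at 100 nM final. Compounds titrated; aggregates sized 1–25 µm scored on a 488 nm laser cytometer.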
CBFb RUNX1 block – CBF-beta/RUNX1 interaction disruption. Q01196+Q13951. AlphaScreen CBFb-His/RUNX1-biotin binding, biochemical. Potency, µM (doses to about 59.8 µM), inactives show top-dose activity, negative = inhibition, hits mostly inhibitors. 230,000 tested, under 10 active. AID 1477; further: % of control where 0% means no effect
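Room-temperature protein-protein interaction test with 30 nM each of His-tagged CBF-beta and biotinylated RUNX1, 15 min with compound, then 90 min with nickel plus streptavidin beads. Signal read in AlphaScreen mode.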
HTT cytoprotect – Huntington cell model cytoprotection by ATP luminescence. actives 0.14% (n = 230,000). PC12 HTT-Q103 induced, cytoprotection, ATP luminescence, 40 h. AID 1471. Potency, µM (doses to about 56.4 µM), for inactives: cytoprotection (ATP increase), actives largely listed as activators; further: potency means the concentration at half of the fitted maximal effect; % of control where 0% means no effect; nearly all actives have a fitted effect of over 45% in size
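Rat PC12, Q103 Htt exon1-GFP fusion, ecdysone promoter; tebufenozide inducer 100 nM final; compound titration; qHTS, 1500 cells/well; ATPlite luminescent read.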
ALDH1A1 block – ALDH1A1 (human) enzyme inhibition; Purified ALDH1A1, NADH fluorescence, propionaldehyde substrate; Potency, µM (doses to about 75.3 µM), without a hit: at the top dose activity, negative = inhibition, hits mostly inhibitors; actives 7.3% (n = 220,000); active means well fitted inhibition curve with a large enough effect, not every such curve was filed as active; inconclusive means small, poorly fitted or top-dose-only effect, or another doubt; inactive means no such curve, though single readings can be large or run the other way;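 further: potency means the concentration at half of the fitted maximal effect; plate controls were no enzyme wells and a reference inhibitor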
PNC inhibitor – perinucleolar compartment assembly inhibition | PC3M PTB-GFP, PNC prevalence imaging, 16 h; active compounds read low | activity change (PNC), negative = inhibition, % at 10 µM | actives 3.1% (n = 140,000);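 active means readout at or below -70, meaning at least 70% loss of cells showing the perinucleolar compartment, a nuclear body marking cancer cells; inconclusive means readout between -30 and a set limit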;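 further: plate controls were DMSO wells for no effect and camptothecin positive control wells for full effect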
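Compounds are pinned in duplicate onto adhered PC3M cells stably expressing GFP-tagged PTB and incubated 16 h at 37 C. Cells are then fixed, nuclei stained with Hoechst, and PNC-positive cells counted.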
HPGD inh – inhibitors of human 15-hydroxyprostaglandin dehydrogenase (HPGD); P15428; purified HPGD, NADH fluorescence kinetic, PGE2 substrate; Potency, µM, without a hit: at the top dose activity change, negative = inhibition, actives largely listed as inhibitors; actives 4.3% (n = 150,000); active means well fitted inhibition curve with a large enough effect, not every such curve was filed as active; inconclusive means small, poorly fitted or top-dose-only effect, or another doubt; inactive means no such curve, though single readings can be large or run the other way; further: potency means the concentration at half of the fitted maximal effect; on the % scale 0 is the no-effect control and ±100 the full control effect
Target sequence (P15428 whole entry, looked up): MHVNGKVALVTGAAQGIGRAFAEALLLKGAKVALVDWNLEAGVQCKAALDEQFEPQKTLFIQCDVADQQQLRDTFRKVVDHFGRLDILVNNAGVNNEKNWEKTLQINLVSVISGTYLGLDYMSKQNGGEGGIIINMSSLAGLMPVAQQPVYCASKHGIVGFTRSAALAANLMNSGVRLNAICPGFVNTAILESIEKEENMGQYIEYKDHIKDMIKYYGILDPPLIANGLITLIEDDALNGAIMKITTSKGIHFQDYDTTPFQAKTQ
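NADH formation kinetics: reaction with 30 uM PGE2 and 1 mM NAD+ (final), 20 nM enzyme, Tris-HCl pH 8 with Tween 20, after 15 min compound preincubation at room temperature. Fluorescence change, last versus first of five reads.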
Numbers without * were called inactive; ? = inconclusive; . = no result given; [ ] = another dose, or the depositor's remark. The list is not random: actives were taken first. Their share in the collection is about 11%. Unless noted, the call rests on the fitted dose curve; in most records, active means well fitted curve in the direction sought with a large enough effect; inconclusive means small, poorly fitted or top-dose-only effect, or another doubt; inactive means no such curve, though single readings can be large; an effect the other way counts as inactive or inconclusive.

SMILES	HTT aggregate	CBFb RUNX1 block	HTT cytoprotect	ALDH1A1 block	PNC inhibitor	HPGD inh
Cc1csc(SCC(=O)NCc2ccccc2Cl)n1	5%	0%	-7%	9%	.	.
CCC/C=N/NC(=O)c1cc(Br)ccc1O	16µM*	3%	23%[10 µM]	-2%	-10	?
O=C(N/N=C/c1cc(Cl)ccc1O)c1ccncc1	-22%[9.22 µM]	?	-14%[10 µM]	.	.	.
CCOC(=O)N1CCC(NC(=O)CCC(=O)N2CCOc3ccc(Cl)cc32)CC1	-8%	16%	-3%	?	.	.
Cc1ccc(N=N/C(=C\O)C(=O)c2ccncc2)cc1	-10%	-17%	29%	4µM*	62	-21%
O=C(Cn1c(=O)oc2cc(S(=O)(=O)N3CCOCC3)ccc21)N1CCc2ccccc2C1	9%	1%	-5%	-11%	1	-2%
NCS(=O)(=O)O	.	.	-7%[10 µM]	1%[13.5 µM]	.	-8%
O=C(c1ccccc1)c1c[nH]c(C(=O)NNc2ccccc2)c1	-10%	-2%	-36%	22µM*	.	.
Cc1ccc(C(=O)N/N=C(\CC(C)C)c2ccccc2)cc1	-2%	0%	-29%[10 µM]	-10%	-105*	-15%
O=S(=O)(c1ccc(-c2csc(-c3cccnc3)n2)cc1)N1CCCCC1	-1%	9%	-11%[0.074 µM]	?	-23	28µM*
CCOC(=O)N1CCN(CCC(=O)c2ccc(Cl)cc2)CC1	?	8%	-41%	0.089µM*	2	25µM*
O=C(NC(=S)Nc1ccc(S(=O)(=O)Nc2nccs2)cc1)c1ccccc1	10%	-6%	-22%[10 µM]	32µM*	?	-6%
CCOC(=O)COc1ccc(/C=C/[N+](=O)[O-])c(OCC(=O)OCC)c1	-5%	3%	-10%	?	26	?
O=C(CSc1nnc(-c2ccco2)n1Cc1ccccc1)c1ccccc1	-18%	-9%	-2%	?	-22	28µM*
CCCC(=O)C1C(=O)CC(C)(C)C(c2cc(C)no2)C1=O (stereo not drawn)	17%	5%	11%	1%	-2	-5%
COC(=O)Cc1c(C)[nH]n(-c2cc(Cl)cc(Cl)c2)c1=O	-7%	0%	-53%	7.1µM*	.	.
CCn1ccnc1CN(C)Cc1cn(-c2ccc(C)cc2)nc1-c1ccc(F)cc1	0%[9.22 µM]	11%	-11%[10 µM]	-4%	.	.
Cn1ncc2c(NNC(=O)C3CCCCC3)ncnc21	11%	0%	-16%	5%	.	.
c1ccc(OCc2nn3c(-c4ccncc4)nnc3s2)cc1	?	8%	17%	8%	-7	-28%
CCCCN1C=CC(=C2N=c3cccc([N+](=O)[O-])c3=N2)C=C1	0.89µM*	?	24%[10 µM]	-4%	15	?
O=S1(=O)C=C(Oc2ccc3ccccc3c2)c2ccccc21	-13%	8%	-30%	10µM*	31	-25%
Cn1c(CCNC(=O)c2ccco2)nc2cc(NC(=O)C3CCCCC3)ccc21	6%	-2%	4%[10 µM]	-9%	-114*	4%
C=NCc1cc2c(OC[C@@H](O)CNC(C)(C)C)cccc2[nH]1	.	15%	-17%	2%	.	.
Cn1c(=O)oc2cc(S(=O)(=O)N3CCCC(C(=O)N4CC=C(c5ccccc5)CC4)C3)ccc21 (stereo not drawn)	11µM*	1%	-24%	?	?	14µM*
CCCC(=O)Nc1cccc(NC(=O)c2ccccc2Br)c1	1%	4%	18%[10 µM]	-4%	-11	-9%
O=C(N/N=C/c1c(O)n(-c2ccccc2Cl)c(=O)c2ccccc12)c1cccnc1	?	-8%	-48%	14µM*	.	.
O=C(CN1CCc2ccccc21)NCc1ccc2c(c1)OCO2	12%	-11%	25%[10 µM]	?	-19	-18%
COC(=O)[C@@H](NC(=O)Nc1ccc(OC(F)(F)F)cc1)C(C)C	-2%	3%	2%[0.074 µM]	?	0	28µM*
CN(Cc1ccccc1)S(=O)(=O)c1ccc(NC(=S)NC(=O)C2CCCCC2)cc1	1%	-5%	11%[10 µM]	-3%	-7	-7%
Nc1ncnc2c1ncn2[C@H]1O[C@@H](C(=O)OCCO)[C@@H](O)[C@H]1O	.	.	-18%[10 µM]	11%[13.5 µM]	.	-3%
